Measurements from PubChem BioAssay (Tox21).
Values joined by “and” are separate entries in the source; they are usually repeats but may differ in a detail not shown here. Equal values may be shown once. Values without a mark were called inactive. Records with an inconclusive call do not appear. Where a call stands in place of a potency, no number is given. Active and inactive are the calls of the source. Unless noted, calls come from the whole dose curve.

Assays:
Aromatase (Homo sapiens) = Aromatase (Homo sapiens) (UniProt P11511); test: qHTS assay to identify aromatase inhibitors (AID 743083; active = well fitted curve in the direction sought with a large enough effect in the repeat runs; an effect the other way counts as inactive or inconclusive; note: nearly all actives have a fitted effect of over 55% in size; note: potency is the fitted concentration of half-maximal effect)
[1] = biological target: Aryl hydrocarbon receptor (Homo sapiens) (UniProt P35869); test: qHTS assay to identify small molecule that activate the aryl hydrocarbon receptor (AhR) signaling pathway (AID 743085; active = well fitted curve in the direction sought with a large enough effect in the repeat runs; an effect the other way counts as inactive or inconclusive;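 note: HG2L7.5c1 human HepG2 liver cells with stably integrated DRE-driven firefly reporter; nearly all actives have a fitted effect of over 15% in size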)
Method in brief: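 A multiplexed format paired cell viability (CellTiter-Fluor fluorescence) with AhR-dependent luciferase output (ONE-Glo luminescence) in the same wells of HepG2 DRE-luc cells after 24 h compound exposure at 37C.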

[2] = qHTS assay to identify small molecule agonists of H2AX (AID 1224845; active = well fitted activation curve with a large enough effect in the signal ratio in the repeat runs, not every such curve was filed as active; the % refers to the signal ratio; note: potency is the fitted concentration of half-maximal effect)
Method in brief: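 Wild-type CHO-K1 cells plated overnight, then exposed 3 hr at 37C to compounds at 15 concentrations (0.76% DMSO). Lysed, then HTRF anti-pH2AX(S139)-cryptate/anti-H2AX-d2 detection after 24 hr at room temperature; emissions 665 and 620 nm.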

[3] = qHTS assay to identify small molecule agonists of the estrogen related receptor (ERR) signaling pathway from Tox21 library (AID 1224849); conditions: ERR reporter cell line, ONE-Glo luciferase, 18 h; at 92.4 µM (top of the series) unless noted; note: nearly all actives have a fitted effect of over 15% in size
Method in brief: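 Quantitative HTS in agonist format: NTP ERR cell line, compounds transferred in DMSO after 6 h plating, 18 h incubation at 37 C, ONE-Glo luminescence endpoint.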

[4] = A CellTox Green Cytotoxicity Assay to monitor cytotoxicity in HepG2 cells - 0 hour (AID 1224882; active = well fitted curve in the direction sought with a large enough effect in the repeat runs; an effect the other way counts as inactive or inconclusive; note: nearly all actives have a fitted effect of over 35% in size)
Method in brief: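 First, HepG2 cells (600/well) mixed with reagent were plated; second, after 5 h at 37 C they received compounds via pintool; third, fluorescence was measured at 0 h through 40 h at 8 h intervals.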

[5] = qHTS assay to identify small molecule HDAC inhibitors (AID 1259364; active = well fitted curve in the direction sought with a large enough effect in the repeat runs; an effect the other way counts as inactive or inconclusive;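 note: wild-type HCT-116 cells with endogenous class I/II HDAC activity; top concentration of the series differs between compounds; nearly all actives have a fitted effect of over 45% in size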)
Method in brief: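 Quantitative high-throughput format: overnight-seeded HCT-116 cells got compounds for 2 hr at 37C; HDAC-Glo I/II reagent added, 30 min RT, luminescence measured.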

[6] = qHTS assay to identify small molecule agonists of the sonic hedgehog signaling (Shh) pathway (AID 1259368);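 note: NIH/3T3-derived 3T3Gli1-Luc cells carrying a stable Gli1-driven firefly luciferase reporter; nearly all actives have a fitted effect of over 15% in size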
Method in brief: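 Quantitative high-throughput format using a Gli1-driven firefly luciferase reporter line derived from NIH/3T3 cells. After a 24 hr compound treatment at 37 C and 5% CO2, luminescence reported Gli1 response element activity.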

[7] = Caspase-3/7 induction in HepG2 cells by small molecules, qHTS assay (AID 1346978; active = well fitted curve in the direction sought with a large enough effect in the repeat runs; an effect the other way counts as inactive or inconclusive; note: nearly all actives have a fitted effect of over 15% in size; note: potency is the fitted concentration of half-maximal effect)
Method in brief: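 Wild-type HepG2 cells (2,000/well) were settled 5 h at 37 C, 5% CO2, then exposed to compounds in DMSO for 17 h. Caspase-3/7 activity was read by luminescence 30 min after adding Caspase-Glo 3/7 reagent at room temperature.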

[8] = Caspase-3/7 induction in CHO-K1 cells by small molecules, qHTS assay (AID 1346980; active = well fitted curve in the direction sought with a large enough effect in the repeat runs; an effect the other way counts as inactive or inconclusive; note: nearly all actives have a fitted effect of over 15% in size)
Method in brief: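 Wild-type cells were seeded at 1,500 per well and settled 5 hr at 37 C, 5% CO2, then exposed to DMSO-dissolved compounds for 17 hr. Caspase-Glo 3/7 reagent was added, and luminescence was read after 30min at room temperature.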

[9] = biological target: Acetylcholinesterase (Homo sapiens) (UniProt P22303); test: Acetylcholinesterase (AChE) small molecule antagonists: colormetric cell-based qHTS assay (AID 1347395); note: nearly all actives have a fitted effect of over 30% in size
Method in brief: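 Homogeneous whole-cell format. SH-SY5Y cells seeded overnight, dosed with compound (30 min, 37 C, 5% CO2), then given DTNB/acetylthiocholine cocktail for 90 min at 37 C; colorimetric signal.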

[10] = biological target: Acetylcholinesterase (Homo sapiens) (UniProt P22303); test: Acetylcholinesterase (AChE) small molecule antagonists: enzyme-based qHTS assay (AID 1347397); conditions: Potency: AChE enzyme activity inhibition; outcome: AChE enzyme activity inhibition; note: nearly all actives have a fitted effect of over 55% in size
Method in brief: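 Tox21 library chemicals are tested in qHTS format against recombinant human AChE. The enzyme, dispensed at 50 mU/mL, sits with compound for 30 min at room temperature. A DTNB–acetylthiocholine cocktail follows, and colour is read after 10 min.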

[11] = biological target: Acetylcholinesterase (Homo sapiens) (UniProt P22303); test: Acetylcholinesterase (AChE) small molecule antagonists: fluorescence cell-based qHTS assay (AID 1347398); conditions: Potency: AChE activity; outcome: AChE activity; note: nearly all actives have a fitted effect of over 50% in size
Method in brief: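 Cellular AChE inhibition: SH-SY5Y cells treated with test chemical for 30 min at 37 C, then acetylthiocholine hydrolysis followed over 40 min at room temperature via thiocholine-reactive Thiolite Green fluorescence (490/520 nm).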

[12] = biological target: Acetylcholinesterase (Homo sapiens) (UniProt P22303); test: Acetylcholinesterase (AChE) small molecule antagonists: enzyme-based qHTS assay with human liver microsomes (AID 1347399); conditions: Potency: qHTS inhibition; outcome: qHTS inhibition; note: nearly all actives have a fitted effect of over 60% in size
Method in brief: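 Recombinant human AChE (50 mU/mL in the enzyme mix) and human liver microsomes (0.25 mg/mL final) were preincubated with compound and NADPH (0.25 mg/mL final) for 30 min at 37 C. Acetylthiocholine/DTNB was then added; thiocholine was read colorimetrically after 10 min at room temperature.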

[13] = qHTS assay to identify small molecule antagonists of the retinoic acid receptor (RAR) signaling pathway (AID 1159552; active = well fitted curve in the direction sought with a large enough effect in the repeat runs; an effect the other way counts as inactive or inconclusive; note: nearly all actives have a fitted effect of over 50% in size; note: potency is the fitted concentration of half-maximal effect)
Method in brief: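 Antagonism of retinol-induced RARE reporter activity was measured in C3RL4 cells. Exposure to compounds and 1 uM final retinol lasted 6 hr at 37 C, with luminescence as endpoint.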

Acetylcholinesterase (Homo sapiens), sequence (P22303 whole entry, looked up): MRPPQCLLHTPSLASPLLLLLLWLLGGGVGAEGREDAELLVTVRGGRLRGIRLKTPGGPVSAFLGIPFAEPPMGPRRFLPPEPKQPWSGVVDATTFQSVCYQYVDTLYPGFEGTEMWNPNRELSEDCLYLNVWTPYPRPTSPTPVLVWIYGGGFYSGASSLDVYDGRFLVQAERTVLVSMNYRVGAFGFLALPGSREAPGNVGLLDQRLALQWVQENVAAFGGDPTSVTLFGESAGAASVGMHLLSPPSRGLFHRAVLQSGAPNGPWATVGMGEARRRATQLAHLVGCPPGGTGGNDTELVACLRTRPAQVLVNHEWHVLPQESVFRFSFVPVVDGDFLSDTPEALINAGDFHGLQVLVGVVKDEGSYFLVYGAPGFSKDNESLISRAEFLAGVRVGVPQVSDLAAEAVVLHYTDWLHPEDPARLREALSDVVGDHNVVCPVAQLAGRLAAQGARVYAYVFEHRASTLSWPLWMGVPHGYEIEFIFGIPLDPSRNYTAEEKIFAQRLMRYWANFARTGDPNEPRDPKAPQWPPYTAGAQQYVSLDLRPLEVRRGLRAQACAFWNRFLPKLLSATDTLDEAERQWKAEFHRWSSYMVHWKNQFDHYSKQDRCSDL
Aromatase (Homo sapiens), sequence (P11511 whole entry, looked up): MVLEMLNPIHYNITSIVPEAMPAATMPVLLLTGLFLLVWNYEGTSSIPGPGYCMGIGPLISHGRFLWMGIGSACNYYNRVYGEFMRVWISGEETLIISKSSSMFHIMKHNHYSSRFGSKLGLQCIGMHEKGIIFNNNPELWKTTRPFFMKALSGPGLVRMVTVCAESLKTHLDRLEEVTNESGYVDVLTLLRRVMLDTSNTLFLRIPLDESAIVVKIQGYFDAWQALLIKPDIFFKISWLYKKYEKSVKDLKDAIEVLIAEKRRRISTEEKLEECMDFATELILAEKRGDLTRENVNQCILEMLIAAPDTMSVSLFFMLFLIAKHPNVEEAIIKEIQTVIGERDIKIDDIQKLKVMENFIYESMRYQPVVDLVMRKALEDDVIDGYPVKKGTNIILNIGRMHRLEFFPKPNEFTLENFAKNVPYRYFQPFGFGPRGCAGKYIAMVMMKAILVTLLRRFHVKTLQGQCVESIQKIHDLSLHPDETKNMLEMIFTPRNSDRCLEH
Aryl hydrocarbon receptor (Homo sapiens), sequence (P35869 whole entry, looked up): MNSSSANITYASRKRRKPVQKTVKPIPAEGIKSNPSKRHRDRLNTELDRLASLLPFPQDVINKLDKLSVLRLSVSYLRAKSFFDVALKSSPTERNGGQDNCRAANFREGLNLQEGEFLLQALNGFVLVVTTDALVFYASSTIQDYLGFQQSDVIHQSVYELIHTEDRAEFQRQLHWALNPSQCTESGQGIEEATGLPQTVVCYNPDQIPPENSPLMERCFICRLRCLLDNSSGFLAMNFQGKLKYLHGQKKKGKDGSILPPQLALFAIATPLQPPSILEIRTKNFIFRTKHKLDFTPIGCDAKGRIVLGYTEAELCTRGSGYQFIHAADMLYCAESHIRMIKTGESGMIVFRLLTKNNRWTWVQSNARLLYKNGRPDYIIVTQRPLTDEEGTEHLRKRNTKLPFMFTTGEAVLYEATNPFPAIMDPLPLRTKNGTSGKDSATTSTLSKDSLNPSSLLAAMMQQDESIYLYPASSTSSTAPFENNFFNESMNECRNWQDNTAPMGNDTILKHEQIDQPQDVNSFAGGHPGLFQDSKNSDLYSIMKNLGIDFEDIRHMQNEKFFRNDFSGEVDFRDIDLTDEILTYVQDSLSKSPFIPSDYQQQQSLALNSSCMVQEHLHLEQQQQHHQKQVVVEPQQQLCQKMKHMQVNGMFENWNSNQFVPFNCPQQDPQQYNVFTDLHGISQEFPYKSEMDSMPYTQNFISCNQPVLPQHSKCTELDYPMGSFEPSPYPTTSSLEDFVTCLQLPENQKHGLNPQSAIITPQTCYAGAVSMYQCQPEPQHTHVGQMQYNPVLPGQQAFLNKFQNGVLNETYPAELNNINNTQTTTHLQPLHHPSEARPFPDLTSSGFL

CN1CSC(=S)N(C)C1
Potency (Aromatase (Homo sapiens)): 4.83 µM (active) and 3.85 µM (active) | Potency [1]: inactive | Potency [2]: 4.48 µM (active) | activity change, positive = activation [3]: -78.8% and -76.3% | Potency [4]: inactive | outcome [5]: inactive | outcome [6]: inactive | Potency [7]: 7.66 µM (active) | outcome [8]: inactive | Potency [9]: inactive | Potency [10]: inactive | Potency [11]: inactive | Potency [12]: inactive

O=S(=O)(C(Cl)(Cl)Cl)C(Cl)(Cl)Cl
Potency [13]: 9.69 µM (active) | activity change, positive = activation [3]: -70.9% | Potency [4]: inactive | outcome [5]: inactive | outcome [6]: inactive | Potency [7]: inactive | outcome [8]: inactive | Potency [9]: inactive | Potency [10]: inactive | Potency [11]: inactive | Potency [12]: inactive

COCCOC(=O)c1ccccc1C(=O)OCCOC
Potency (Aromatase (Homo sapiens)): inactive | Potency [1]: inactive | Potency [13]: inactive | Potency [7]: inactive | Potency [9]: inactive | Potency [10]: inactive | Potency [11]: inactive | Potency [12]: inactive

O=C1OC(=O)c2c(Cl)c(Cl)c(Cl)c(Cl)c21
Potency (Aromatase (Homo sapiens)): inactive | Potency [13]: inactive | activity change, positive = activation [3]: -2.98% | Potency [7]: inactive | Potency [9]: inactive | Potency [10]: inactive | Potency [11]: inactive | Potency [12]: inactive

Brc1c2ccccc2c(Br)c2ccccc12
activity, negative = inhibition (Aromatase (Homo sapiens)): 2.07% [at 8.47 µM] | activation [1]: -3.68% [at 8.47 µM] | activity, negative = inhibition [13]: 4.27% [at 8.39 µM] | activation (H2AX phosphorylation) [2]: -2.5% [at 14 µM] | activity, negative = inhibition [9]: 0.841% [at 10.5 µM] | activity change, negative = inhibition [10]: 0.273% [at 10.5 µM] | activity change, negative = inhibition [11]: 6.02% [at 10.5 µM] | activity change, negative = inhibition [12]: 1.07% [at 10.5 µM]

CCCCC(CC)COC(=O)c1ccc(C(=O)OCC(CC)CCCC)cc1 (stereo unspecified)
Potency (Aromatase (Homo sapiens)): inactive | Potency [1]: inactive | Potency [13]: inactive | Potency [2]: inactive | activity change, positive = activation [3]: 0.923% | Potency [9]: inactive | Potency [10]: inactive | Potency [11]: inactive | Potency [12]: inactive

Cc1cc(C)c(C(=O)P(=O)(c2ccccc2)c2ccccc2)c(C)c1
Potency [13]: inactive | activity change, positive = activation [3]: -54.9% | Potency [4]: inactive | outcome [5]: inactive | outcome [6]: inactive | Potency [7]: inactive | outcome [8]: inactive | Potency [9]: inactive | Potency [10]: inactive | Potency [11]: inactive | Potency [12]: inactive

CCC(C)=O
Potency (Aromatase (Homo sapiens)): inactive | Potency [13]: inactive | Potency [2]: inactive | activity change, positive = activation [3]: -6.3% | Potency [9]: inactive | Potency [10]: inactive | Potency [11]: inactive | Potency [12]: inactive

OCC(c1ccc(Cl)cc1)c1ccc(Cl)cc1
Potency (Aromatase (Homo sapiens)): 30.6 µM (active) | Potency [1]: inactive | Potency [13]: 43.3 µM (active) | Potency [2]: inactive | Potency [4]: inactive | outcome [5]: inactive | outcome [6]: inactive | outcome [8]: inactive | Potency [9]: inactive | Potency [10]: inactive | Potency [11]: inactive | Potency [12]: inactive

Nc1ccc(Cl)cc1[N+](=O)[O-]
Potency (Aromatase (Homo sapiens)): inactive | Potency [13]: inactive | Potency [2]: inactive | Potency [9]: inactive | Potency [10]: inactive | Potency [11]: inactive | Potency [12]: inactive

c1ccc2c(c1)Sc1ccccc1N2CC1CN2CCC1CC2 (stereo unspecified)
Potency [1]: inactive | Potency [13]: 29.8 µM (active) | activity change, positive = activation [3]: -49.8% [at 42.5 µM] | Potency [4]: inactive | outcome [5]: inactive | outcome [6]: inactive | outcome [8]: inactive | Potency [9]: inactive | Potency [10]: inactive | Potency [11]: inactive | Potency [12]: inactive

O=C(c1ccc(Cl)cc1)c1ccc(Cl)cc1
Potency [7]: inactive | Potency [9]: inactive | Potency [10]: inactive | Potency [11]: inactive | Potency [12]: inactive
